# Data: the supplement of paper PMC10849652
# Of roughly 7,900 targets only a part is listed; those with a hit were picked by preference. About 0.6% of all pairs of compound and target were hits. Values without a mark were called inactive.
# Assays:
# Experiment in all cases: log2 fold change, soluble protein after heating vs DMSO (PISA); higher = thermal stabilisation; K562 cells, 10 uM, 30 min; active = over 0.2 and 3.5 SD of the protein, either way, in both replicates (recomputed)
# [1] = compound: C1=CC=C(C=C1)[C@H](COC2=CC3=C(C=C2)NC(=O)N3)NC(=O)C4=CC=CN(C4=O)CC5=CC(=C(C=C5)F)F
# Procedure, shortened: (§1)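 K562 cells at 2×10^6 cells/mL were treated for 30 min with 10 μM compound, and aliquots were heated for 3 min over 48°C-58°C before pooling. Extraction used PBS with 0.5% NP-40 at 4°C, and soluble protein was the supernatant after 21,000xg for 90 min, measured by TMTpro 16plex LC-MS/MS with channel sums equalised. Thermal stability values, relative to control samples and from duplicates, are log2 fold changes.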
# [2] = compound: CC1=C(SC2=C1C(=N[C@H](C3=NN=C(N32)C)CC(=O)N)C4=CC=C(C=C4)Cl)C
# Procedure, shortened: as §1
# [3] = compound: CC1=C2C(=CC=C1)N=C(N(C2=O)C3=CC=CC=C3C)CN4C=NC5=C(N=CN=C54)N
# Procedure, shortened: as §1
# [4] = compound: Cc1sc2c(c1C)C(c1ccc(Cl)cc1)=N[C@@H](CC(=O)OC(C)(C)C)c1nnc(C)n1-2
# Procedure, shortened: as §1
# [5] = compound: c1ccc([C@@H]2C[C@H]2NC2CCNCC2)cc1
# Procedure, shortened: as §1
# UniProt P11142, sequence (P11142 whole entry, looked up): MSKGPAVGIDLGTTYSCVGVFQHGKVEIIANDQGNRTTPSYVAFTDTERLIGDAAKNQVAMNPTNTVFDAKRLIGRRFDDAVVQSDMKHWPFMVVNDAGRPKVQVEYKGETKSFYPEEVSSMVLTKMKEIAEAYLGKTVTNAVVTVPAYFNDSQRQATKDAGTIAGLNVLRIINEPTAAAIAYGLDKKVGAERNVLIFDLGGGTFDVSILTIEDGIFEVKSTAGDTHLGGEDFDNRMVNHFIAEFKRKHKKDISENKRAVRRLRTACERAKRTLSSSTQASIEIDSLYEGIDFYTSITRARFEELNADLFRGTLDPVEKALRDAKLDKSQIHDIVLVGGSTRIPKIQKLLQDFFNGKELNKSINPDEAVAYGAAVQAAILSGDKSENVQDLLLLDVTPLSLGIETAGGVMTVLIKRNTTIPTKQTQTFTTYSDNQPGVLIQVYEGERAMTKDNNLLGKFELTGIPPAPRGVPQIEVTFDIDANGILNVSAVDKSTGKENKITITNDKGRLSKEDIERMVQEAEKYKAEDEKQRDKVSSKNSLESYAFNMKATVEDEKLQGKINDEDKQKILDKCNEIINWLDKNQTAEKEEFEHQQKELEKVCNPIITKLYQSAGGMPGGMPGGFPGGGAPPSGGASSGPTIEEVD
# UniProt P15586, sequence (P15586 whole entry, looked up): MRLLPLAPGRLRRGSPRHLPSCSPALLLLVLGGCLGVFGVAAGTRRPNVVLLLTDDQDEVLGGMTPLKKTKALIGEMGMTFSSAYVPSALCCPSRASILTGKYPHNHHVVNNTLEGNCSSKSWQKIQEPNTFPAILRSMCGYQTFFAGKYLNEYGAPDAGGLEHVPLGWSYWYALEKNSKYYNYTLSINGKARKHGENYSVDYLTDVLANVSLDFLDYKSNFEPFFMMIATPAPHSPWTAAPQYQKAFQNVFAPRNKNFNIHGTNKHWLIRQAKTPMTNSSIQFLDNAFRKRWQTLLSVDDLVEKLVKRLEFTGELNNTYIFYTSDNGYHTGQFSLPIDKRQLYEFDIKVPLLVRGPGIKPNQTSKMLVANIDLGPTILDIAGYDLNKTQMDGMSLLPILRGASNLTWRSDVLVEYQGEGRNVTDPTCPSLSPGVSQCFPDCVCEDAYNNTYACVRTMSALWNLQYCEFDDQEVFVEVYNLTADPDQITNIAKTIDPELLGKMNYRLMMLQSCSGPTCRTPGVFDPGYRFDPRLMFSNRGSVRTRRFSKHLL
# UniProt Q9BXW9, sequence (Q9BXW9 whole entry, looked up): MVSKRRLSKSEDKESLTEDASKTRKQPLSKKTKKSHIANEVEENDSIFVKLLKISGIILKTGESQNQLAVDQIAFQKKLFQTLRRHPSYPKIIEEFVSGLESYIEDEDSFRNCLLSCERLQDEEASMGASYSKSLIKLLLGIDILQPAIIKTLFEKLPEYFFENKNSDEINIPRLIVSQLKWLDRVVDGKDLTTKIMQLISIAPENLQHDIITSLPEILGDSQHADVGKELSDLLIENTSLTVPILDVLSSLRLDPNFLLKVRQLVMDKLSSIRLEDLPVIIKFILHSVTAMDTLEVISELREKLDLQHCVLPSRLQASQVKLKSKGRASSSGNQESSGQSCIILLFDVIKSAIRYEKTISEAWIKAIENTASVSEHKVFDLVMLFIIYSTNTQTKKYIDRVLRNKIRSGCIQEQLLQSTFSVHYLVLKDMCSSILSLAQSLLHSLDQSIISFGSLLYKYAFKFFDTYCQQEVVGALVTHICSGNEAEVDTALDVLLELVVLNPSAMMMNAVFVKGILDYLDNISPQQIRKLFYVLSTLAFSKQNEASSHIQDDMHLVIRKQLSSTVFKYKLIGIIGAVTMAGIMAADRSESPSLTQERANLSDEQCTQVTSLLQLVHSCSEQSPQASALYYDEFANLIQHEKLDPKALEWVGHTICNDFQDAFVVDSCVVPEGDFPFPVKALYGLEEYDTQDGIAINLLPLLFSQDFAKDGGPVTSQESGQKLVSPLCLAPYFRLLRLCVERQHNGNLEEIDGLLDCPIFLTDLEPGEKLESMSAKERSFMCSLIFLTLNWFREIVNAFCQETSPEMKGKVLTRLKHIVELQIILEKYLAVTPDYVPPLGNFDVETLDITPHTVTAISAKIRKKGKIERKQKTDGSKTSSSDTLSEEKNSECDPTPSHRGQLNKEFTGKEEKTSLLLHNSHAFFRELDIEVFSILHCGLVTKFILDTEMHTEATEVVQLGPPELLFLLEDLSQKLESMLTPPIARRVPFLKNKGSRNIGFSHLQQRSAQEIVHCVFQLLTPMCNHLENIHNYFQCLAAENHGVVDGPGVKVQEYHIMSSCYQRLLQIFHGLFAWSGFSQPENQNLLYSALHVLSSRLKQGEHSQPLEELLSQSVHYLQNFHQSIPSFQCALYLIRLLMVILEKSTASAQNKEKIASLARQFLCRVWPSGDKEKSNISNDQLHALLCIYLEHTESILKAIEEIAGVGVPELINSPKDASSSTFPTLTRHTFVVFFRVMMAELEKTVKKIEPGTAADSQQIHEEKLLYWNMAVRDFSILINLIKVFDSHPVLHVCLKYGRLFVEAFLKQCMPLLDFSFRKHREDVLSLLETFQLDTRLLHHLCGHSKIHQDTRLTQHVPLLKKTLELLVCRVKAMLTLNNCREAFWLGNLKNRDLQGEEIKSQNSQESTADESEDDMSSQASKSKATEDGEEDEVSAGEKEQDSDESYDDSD
# UniProt Q8N9F7, sequence (Q8N9F7 whole entry, looked up): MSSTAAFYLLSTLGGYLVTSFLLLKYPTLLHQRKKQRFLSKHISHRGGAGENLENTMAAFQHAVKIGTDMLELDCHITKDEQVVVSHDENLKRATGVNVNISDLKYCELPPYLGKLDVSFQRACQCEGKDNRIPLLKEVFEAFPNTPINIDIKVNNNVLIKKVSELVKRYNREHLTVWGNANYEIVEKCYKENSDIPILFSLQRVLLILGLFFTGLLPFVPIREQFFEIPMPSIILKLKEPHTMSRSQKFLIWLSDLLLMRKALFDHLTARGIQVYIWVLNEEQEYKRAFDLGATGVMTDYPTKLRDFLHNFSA
# UniProt O00165, sequence (O00165 whole entry, looked up): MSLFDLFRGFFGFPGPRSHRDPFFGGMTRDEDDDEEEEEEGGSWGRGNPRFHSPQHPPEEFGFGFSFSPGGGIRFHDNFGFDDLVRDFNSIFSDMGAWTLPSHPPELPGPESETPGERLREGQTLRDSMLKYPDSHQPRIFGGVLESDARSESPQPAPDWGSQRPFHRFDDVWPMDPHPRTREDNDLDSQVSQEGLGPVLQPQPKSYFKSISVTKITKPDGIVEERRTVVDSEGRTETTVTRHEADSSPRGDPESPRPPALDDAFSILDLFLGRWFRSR
# UniProt Q9Y248, sequence (Q9Y248 whole entry, looked up): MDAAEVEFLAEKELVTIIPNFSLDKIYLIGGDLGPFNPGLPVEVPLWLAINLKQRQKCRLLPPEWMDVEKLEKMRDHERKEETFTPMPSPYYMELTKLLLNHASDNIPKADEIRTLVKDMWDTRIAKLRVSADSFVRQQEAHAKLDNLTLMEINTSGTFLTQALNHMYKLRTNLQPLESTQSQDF
# UniProt P16278, sequence (P16278 whole entry, looked up): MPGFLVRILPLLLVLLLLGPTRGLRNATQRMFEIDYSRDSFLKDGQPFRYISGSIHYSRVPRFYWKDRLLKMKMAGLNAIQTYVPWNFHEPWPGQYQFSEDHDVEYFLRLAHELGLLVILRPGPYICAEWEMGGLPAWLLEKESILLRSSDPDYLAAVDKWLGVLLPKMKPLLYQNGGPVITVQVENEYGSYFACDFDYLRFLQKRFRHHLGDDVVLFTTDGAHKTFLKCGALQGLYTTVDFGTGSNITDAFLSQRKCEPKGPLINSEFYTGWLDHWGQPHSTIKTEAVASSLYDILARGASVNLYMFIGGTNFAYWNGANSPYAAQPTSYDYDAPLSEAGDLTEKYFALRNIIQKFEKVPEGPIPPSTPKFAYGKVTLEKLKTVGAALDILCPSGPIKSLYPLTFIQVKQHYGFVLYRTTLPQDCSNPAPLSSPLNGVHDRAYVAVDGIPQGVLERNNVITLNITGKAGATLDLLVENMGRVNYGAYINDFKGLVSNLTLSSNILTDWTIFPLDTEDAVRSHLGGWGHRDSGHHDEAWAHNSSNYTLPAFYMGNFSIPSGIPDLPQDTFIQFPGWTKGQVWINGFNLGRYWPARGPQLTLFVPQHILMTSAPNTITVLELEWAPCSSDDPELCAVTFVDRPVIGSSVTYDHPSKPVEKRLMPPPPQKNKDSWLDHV
# UniProt Q9Y3D6, sequence (Q9Y3D6 whole entry, looked up): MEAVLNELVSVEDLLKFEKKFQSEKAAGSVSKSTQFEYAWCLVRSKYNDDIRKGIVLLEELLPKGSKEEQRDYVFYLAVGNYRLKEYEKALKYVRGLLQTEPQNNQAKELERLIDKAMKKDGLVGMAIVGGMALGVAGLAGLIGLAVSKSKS
# UniProt Q9Y3I1, sequence (Q9Y3I1 whole entry, looked up): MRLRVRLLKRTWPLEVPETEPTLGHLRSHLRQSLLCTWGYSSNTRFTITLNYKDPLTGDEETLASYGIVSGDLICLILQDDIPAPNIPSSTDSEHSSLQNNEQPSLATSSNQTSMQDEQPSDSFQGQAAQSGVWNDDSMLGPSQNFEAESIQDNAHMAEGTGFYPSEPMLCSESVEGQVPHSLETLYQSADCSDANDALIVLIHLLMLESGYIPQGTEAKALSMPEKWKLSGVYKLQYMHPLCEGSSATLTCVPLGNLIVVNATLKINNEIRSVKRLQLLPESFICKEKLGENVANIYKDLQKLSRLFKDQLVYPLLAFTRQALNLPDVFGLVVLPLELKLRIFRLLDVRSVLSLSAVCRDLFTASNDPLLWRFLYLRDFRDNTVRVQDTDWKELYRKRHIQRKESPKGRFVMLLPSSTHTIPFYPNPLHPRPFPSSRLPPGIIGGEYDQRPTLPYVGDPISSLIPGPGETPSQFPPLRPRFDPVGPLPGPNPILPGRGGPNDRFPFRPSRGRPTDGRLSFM
# UniProt Q96HJ9, sequence (Q96HJ9 whole entry, looked up): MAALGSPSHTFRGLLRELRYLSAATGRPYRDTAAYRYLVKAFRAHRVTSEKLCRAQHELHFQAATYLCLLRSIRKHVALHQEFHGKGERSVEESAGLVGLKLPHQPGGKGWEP
Target,log2 fold change [1],log2 fold change [2],log2 fold change [3],log2 fold change [4],log2 fold change [5]
HBQ1 (UniProt P09105),0.023,0.135,0.092,-0.147,-0.037
HK2 (UniProt P52789),-0.006,0.045,0.007,-0.025,-0.016
HDAC1 (UniProt Q13547),0.004,0,-0.004,0.03,0.154
HAX1 (UniProt O00165),-0.112,-0.008,0.063,0.008,-0.002
IFRD1 (UniProt O00458),-0.011,-0.069,0.049,0.02,0.004
FUCA2 (UniProt Q9BTY2),0.055,-0.004,0.005,0.034,0.006
HIP1R (UniProt O75146),-0.038,0.061,0.1,-0.031,-0.02
FAT2 (UniProt Q9NYQ8),-0.092,0.669 (active),0.163,-0.091,-0.218
FBXO7 (UniProt Q9Y3I1),-0.002,0.033,0.045,-0.033,0.024
GNAI3 (UniProt P08754),-0.005,0.019,0.011,-0.154,-0.032
FECH isoform 2 (UniProt P22830),0.008,0.03,0.023,-0.07,-0.08
GDI1 (UniProt P31150),-0.025,0.054,0.043,-0.022,-0.025
HMGB3 (UniProt O15347),-0.005,0.022,-0.03,-0.055,-0.033
GUK1 isoform 2 (UniProt Q16774),-0.042,0.003,0.084,-0.021,0.031
IFT74 (UniProt Q96LB3),0.134,0.11,0.163,0.003,-0.069
HECTD1 (UniProt Q9ULT8),0.009,0,0.098,0.051,-0.004
GNAS (UniProt Q5JWF2),0.016,-0.008,0.045,-0.038,0.013
GNB2 (UniProt P62879),0.025,0.045,0.029,-0.09,-0.015
GMEB2 (UniProt Q9UKD1),0.037,0.073,0.068,-0.007,-0.016
HSPA8 (UniProt P11142),-0.019,-0.032,-0.02,0.005,-0.008
GSK3A (UniProt P49840),0.006,0.099,0.02,-0.014,-0.034
FANCI (UniProt Q9NVI1),-0.071,0.028,0.109,-0.008,-0.037
FIS1 (UniProt Q9Y3D6),0.047,0.021,0.035,-0.081,-0.011
GCLM (UniProt P48507),-0.014,0.062,0.108,0,-0.053
GLUD1 (UniProt P00367),0.046,0.065,-0.004,0.071,-0.03
GTPBP6 (UniProt O43824),0.038,0.007,0.012,-0.062,-0.034
GLB1 (UniProt P16278),0.042,-0.065,0.011,-0.043,0.026

Target,log2 fold change [1],log2 fold change [2],log2 fold change [3],log2 fold change [4],log2 fold change [5]
GTF2A1 (UniProt P52655),0.04,-0.021,-0.01,-0.004,-0.006
GALNT2 (UniProt Q10471),0.008,0.057,0.001,0.007,-0.004
HDAC2 (UniProt Q92769),0.022,0.042,0.08,-0.002,0.111
FDFT1 (UniProt P37268),-0.064,0.319 (active),0.089,0.109,-0.021
GMEB1 (UniProt Q9Y692),0.02,0.084,-0.007,0.024,0.022
FANCD2 isoform 1 (UniProt Q9BXW9),-0.018,0.068,0.159,-0.041,-0.009
GNS (UniProt P15586),0.037,0.011,0.013,-0.001,0.027
FAM91A1 (UniProt Q658Y4),0,0.04,0.028,0.013,-0.043
GDPD1 (UniProt Q8N9F7),-0.054,0.003,0.057,-0.024,0.034
FASTKD1 (UniProt Q53R41),-0.038,0.151,0.013,0.204,0.07
HEATR3 (UniProt Q7Z4Q2),-0.073,-0.014,0.026,0.004,-0.04
HIKESHI (UniProt Q53FT3),0.014,0.12,0.149,-0.091,-0.027
HNRNPH1 (UniProt P31943),-0.032,-0.007,0.045,-0.015,-0.017
GINS2 (UniProt Q9Y248),-0.011,0.102,0.115,-0.033,-0.026
GOLGB1 isoform 2 (UniProt Q14789),0.045,-0.024,0.018,0.013,0.045
GPAT4 (UniProt Q86UL3),0.023,0.046,0.013,-0.046,-0.015
FRA10AC1 isoform 3 (UniProt Q70Z53),-0.03,0.005,0.055,0.069,0.073
HSPA8 (UniProt E9PK54),0.004,-0.108,0.037,0.099,-0.001
FBXO3 (UniProt Q9UK99),0.006,-0.03,0.033,0.055,0.127
IDI1 isoform 2 (UniProt Q13907),-0.024,0.024,0.037,0.003,-0.007
FUT8 (UniProt Q9BYC5),0,0.068,-0.06,-0.168,0.049
FMC1 (UniProt Q96HJ9),0.009,0.06,0.044,0,-0.002
HNRNPUL1 (UniProt Q9BUJ2),-0.021,-0.028,0.024,0.07,0.058
GTF2E1 (UniProt P29083),-0.086,0.089,0.136,-0.052,0.034
FUCA1 (UniProt P04066),-0.001,0.058,0.03,0.018,0.053
GALNT11 (UniProt Q8NCW6),-0.027,0.096,0.093,-0.097,-0.027
